The values that follow come from article PMC12136788.

B1: chrX:100667754:100667755:+_ENSG00000126945_ENST00000316594|hu_hu|FALSE|FALSE (ssRNA)
RNA: GGGAGUUCUACAGUCCGACGAUCUCCGUAUCUAUGAUCAGACAUUCCUGAAAAACAGUAAUUGAGGUCUCUUCCAAAUCUAUCAGACCCAAAGCCAUAUCCAUCAUUAUAGCCACCAUAGUCAUCAUAGCCUCCAUACCCUCCCAACAGAGGAUUGAGCAUCA
B2: 31508769_31511148_1743_CDS_ENSG00000113360_ENST00000513349|human|control|control (ssRNA)
RNA: GGGAGUUCUACAGUCCGACGAUCAGGGUGGGCCUUUUUGCGUUUGAUUUCUGCAAUAACGUCAAAAACUUCAGAGUCUGAGCUGCUAGAACAGGUGCUGUCCUCAUCAGACUCACACUCGGAUUCACUGGAACUCUCUAAAUCCAACAGAGGAUUGAGCAUCA
B3: chr3:127788656:127788657:+_ENSG00000058262_ENST00000243253|hu_mus|motif|central (ssRNA)
RNA: GGGAGUUCUACAGUCCGACGAUCAAUUCACUUCUACUGGUUUUUUGCCAAUGCCAGAAAAAGCAAAAUUUCAAAUUGGAAAUUUCCGGGCACUUUACACAGUGGAAUGAAAAGAUAUGAAAUUUUAAAAAAAAUUAAAAAAAACAACAGAGGAUUGAGCAUCA
B4: 95941554_95941674_2216_3pUTR_ENSG00000164938_ENST00000448464|human|control|control (ssRNA)
RNA: GGGAGUUCUACAGUCCGACGAUCGCCAGAGUGGUUAAAGAUUUUGCCUGAAGUUAAAACAAAAAAUGAAAAGUCACUUGGACUGCAGGGAAGAAUACUUACAAUACAAGGCAAUUAAAAAAAAAAAAAGAAAAAAGUUGAGCCCAACAGAGGAUUGAGCAUCA
B5: chr3:127788656:127788657:+_ENSG00000058262_ENST00000243253|hu_hu|motif|central (ssRNA)
RNA: GGGAGUUCUACAGUCCGACGAUCCACUUUCACAGUUCUUUUUGCCAGUGCCAGGAUAAAAAGCAAAAUUUUAAAUUGGAAAAUGUCGGGCACUUUACACAGUGGAAUGAAAGAAUACGAAAUUCAAAAACAUUAUUAAAAGUCCAACAGAGGAUUGAGCAUCA
B6: chr1:163112212:163112213:-_ENSG00000143248_ENST00000313961|hu_hu|hu_hu_hu_mus_False|48_48 (ssRNA)
RNA: GGGAGUUCUACAGUCCGACGAUCUUUUAUUAUCAGUAAGAGUGAGUUACAUACUAGGCAAAGUAUUGGAUACAAUAAUCAGGAAACAAACACAAUUGGUCCAGAAUUUAAAACUUUAUGAGCGAAGUGCUGGCACAGGACUUACAACAGAGGAUUGAGCAUCA
B7: chr3:154749246:154749247:-_ENSMUSG00000053870_ENSMUST00000066568|mus_hu|FALSE|FALSE (ssRNA)
RNA: GGGAGUUCUACAGUCCGACGAUCGCCAUUUUUAUUAUUAAAAAUAGAAUUACAGUUGAGGAGAGAAGUGCCAGUGAAUACUUAGAACUUCACUGGACCAAAAGCCUCAAAAAAGAUGGAAAAAUUCCAAAGGUAUGCUUAGAACAACAGAGGAUUGAGCAUCA
B8: chr16:94664382:94664383:+_ENSMUSG00000040785_ENSMUST00000117648|mus_hu|motif|central (ssRNA)
RNA: GGGAGUUCUACAGUCCGACGAUCAAAAGCUGGUGCUGAAGAUGAAUCUGACACUGGUUUAGACUUUACAUCUGGUUUAAAUUCCCGGGCAGCUGGAUUCAGUUGUAGUUUAACUCGUACAUACUCCCCUGCUUUUGAAAUUUCCAACAGAGGAUUGAGCAUCA
B9: chr17:65740002:65740003:+_ENSG00000130935_ENST00000581375|hu_hu|hu_hu_hu_mus_False|48_58 (ssRNA)
RNA: GGGAGUUCUACAGUCCGACGAUCAACAAAUCUUUCUUCCCUGGACGAACAGGAAGAUUCAUAUUAAAAAAAAUAUAUGUCUAUGAAGGAGAAUUGAGUGGCCACACCUUUACUCCCAGCACUUUGGGAGGUGGAUCUCUGAGUCAACAGAGGAUUGAGCAUCA
B10: 140276459_140277056_1559_CDS_ENSMUSG00000040945_ENSMUST00000038893|mouse|control|control (ssRNA)
RNA: GGGAGUUCUACAGUCCGACGAUCGUCUCGCGCUAUCACCAAGGAGUGUGAAUAGCCCAUGGCCACCUGUUCGGAGAAGAUGCCAUCCAGAGUCUUCACCUCCUGGGCCGCAGUAGAAGACUUGGGCUUGUGGUCCCCAUACCCCAACAGAGGAUUGAGCAUCA
B11: chr18:77696836:77696837:-_ENSMUSG00000025427_ENSMUST00000026494|mus_mus|FALSE|FALSE (ssRNA)
RNA: GGGAGUUCUACAGUCCGACGAUCUCCUCGGGAUAGAGGGAUGAGAGGGCUUAGGAAUGUAGGGAGGGGAGGGAAGACAGAGAGCAGACUUGAGGUGGGGAAAGAGGCCUGGGGGAGGGGGCACGAGUGACAAGUGAAAGGAUUCAACAGAGGAUUGAGCAUCA
B12: chr11:71671816:71671817:+_ENSG00000137522_ENST00000530137|hu_hu|FALSE|FALSE (ssRNA)
RNA: GGGAGUUCUACAGUCCGACGAUCGCGAUGAGGAUGAGGACCAUUUCAGCAUGCAUAGCUUCAUGGCCACGGUGCUUGGCAUGCAUGCGUGCGUGCUCGACCCUCAUCCAGCUCCCGUUCCCCAGCAGCACCACCUCCAACCUCCAACAGAGGAUUGAGCAUCA
B13: chr18:46858332:46858333:-_ENSG00000141627_ENST00000269445|hu_hu|FALSE|FALSE (ssRNA)
RNA: GGGAGUUCUACAGUCCGACGAUCCGACUGCUGAGGGAAAACAUGGGCCCCUGGAGGAGGUGGCUUUUCUUGUCUGAUAAAGUUAUAUAAUAAGGUCUUCACAAGUUUGCUGGUGUAUGGAAGACAUGGACCUCGCAUCAAAUACAACAGAGGAUUGAGCAUCA
B14: chr8:108054885:108054886:-_ENSMUSG00000013160_ENSMUST00000013304|mus_mus|FALSE|FALSE (ssRNA)
RNA: GGGAGUUCUACAGUCCGACGAUCUGAACGCUGGUGCAGUGUGCCUGUGAUUAGCAGGAUCACGUUGUCAAUCAUGUAGCUAUAAGUUAUGAAGUCCAGGAAGCUGGCGAGCGGCUCAUAAGCAUGGUUUCUCAUGUGGCGGAACAACAGAGGAUUGAGCAUCA

In all, about 24,000 sequences were measured (“enrichment r”: median about 0.99, highest 2% from about 3.7 on). Shown is part of a subset that was picked to be rich in the highest values.

The experiment has as its target T1, UNK ZnF1-3 (human, UniProt Q9C0B0 31-174).
T1 sequence: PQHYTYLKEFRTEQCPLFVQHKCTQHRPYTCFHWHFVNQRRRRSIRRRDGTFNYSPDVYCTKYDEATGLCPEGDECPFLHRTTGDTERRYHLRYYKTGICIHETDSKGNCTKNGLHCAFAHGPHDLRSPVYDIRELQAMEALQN
The experiment in a line: nsRBNS (natural sequence RNA bind-n-seq); RBNS binding buffer (assumed for nsRBNS): 25 mM Tris pH 7.5, 150 mM KCl, 3 mM MgCl2, 0.01% Triton X-100, 500 ug/ml BSA, 20 U/ml SUPERase-In, 4 C; UNK is unkempt and MSI1 is Musashi-1; names of the RNAs are library labels; protein concentration not given here; high values mean tight binding.
Consider B1, for which the binding signal was 1.11 enrichment R.

The molecule B2 gave a binding signal of 0.49 enrichment R.

For B3, the binding signal came out at 6.28 enrichment R.

In turn, B4 yielded a binding signal of 12.6 enrichment R.

Molecule B5 returned a binding signal of 4.09 enrichment R.

Molecule B6 yielded a binding signal of 1.39 enrichment R.

In the case of B7, the binding signal came to 2.22 enrichment R.

Take B8: the binding signal came to 1.16 enrichment R.

B9 gave a binding signal of 1.64 enrichment R.

Take B10: the binding signal was 0.829 enrichment R.

As to B11, the binding signal worked out at 2.5 enrichment R.

On to B12, for which the binding signal was 0.585 enrichment R.

B13 showed a binding signal of 2.32 enrichment R.

For the molecule B14, the binding signal amounted to 0.896 enrichment R.
